Laboratory results: the supplement of paper PMC6992640
Where a name gives a salt, the structure may show the parent alone. ± gives the standard deviation of the averaged measurements.

Experiments:
Test in all cases: cell viability (% of vehicle); higher = less cytotoxic
Conditions in all cases: 10 µM; 72 h
HCI01 = tested on: HCI01 (cells of a triple-negative basal-like breast cancer xenograft)
HCI03 = tested on: HCI03 (cells of an ER-positive luminal breast cancer xenograft)
HCI09 = tested on: HCI09 (cells of a triple-negative luminal androgen receptor type breast cancer xenograft)
HCI11 = tested on: HCI11 (cells of an ER-positive luminal breast cancer xenograft)
HCI13 = tested on: HCI13 (cells of an ER-positive luminal breast cancer xenograft)
HCI16 = tested on: HCI16 (cells of a triple-negative basal-like breast cancer xenograft)
UCD52 = tested on: UCD52 (cells of a triple-negative basal-like breast cancer xenograft)
WHIM2 = tested on: WHIM2 (cells of a triple-negative basal-like breast cancer xenograft)
WHIM30 = tested on: WHIM30 (cells of a triple-negative basal-like breast cancer xenograft)
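Further: PDX cells carrying CMV promoter-driven luciferase, viability read as total photon flux per second by IVIS imaging following D-luciferin, vehicle control 0.1% DMSO.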

SMILES	cell viability (HCI01)	cell viability (HCI03)	cell viability (HCI09)	cell viability (HCI11)	cell viability (HCI13)	cell viability (HCI16)	cell viability (UCD52)	cell viability (WHIM2)	cell viability (WHIM30)
CCOC(=O)C1OC1C(=O)NC(CC(C)C)C(=O)NCCC(C)C (stereo unspecified)	108 ± 6.8	118	97.6 ± 1.9	91.9	165 ± 7.1	70.3	97.4 ± 3.2	105 ± 38	99.6 ± 12
O=C([O-])CCCc1ccccc1.[Na+] [Sodium Phenylbutyrate]	122 ± 6.5	135	101 ± 19	117	124 ± 8.9	127	103 ± 16	103.7 ± 0.73	162 ± 27
CCOC(=O)C(CCc1ccccc1)NC1CSC(c2cccs2)CN(CC(=O)O)C1=O.Cl (stereo unspecified) [Temocapril HCl]	80.7 ± 40	103	106 ± 31	82.3	116 ± 9.8	101	88.7 ± 3.7	99 ± 12	114 ± 13
CON=C(C(=O)NC1C(=O)N2C(C(=O)O)=C(CSC(=O)c3ccco3)CSC12)c1csc(N)n1.Cl (stereo unspecified) [Ceftiofur HCl]	90.2 ± 12	132	95.9 ± 8.5	100	56.9 ± 2.3	103	103 ± 12	104 ± 10	111 ± 14
Cc1cnc(NC(=O)C2=C(O)c3ccccc3S(=O)(=O)N2C)s1 [Meloxicam (Mobic)]	104 ± 10	125	96.1 ± 18	102	124 ± 5	88.8	80.5 ± 6.5	94 ± 12	81.3 ± 13
CCCCOc1cc(C(=O)NCCN(CC)CC)c2ccccc2n1.Cl [Dibucaine (Cinchocaine) HCl]	124 ± 13	154	92.3 ± 9.3	103	116 ± 5.1	101	68 ± 3.4	96.4 ± 5.9	109 ± 4.7
CC(=O)N(c1onc(C)c1C)S(=O)(=O)c1ccc(N)cc1 [Sulfisoxazole Acetyl]	90.9 ± 1.4	116	90.9 ± 11	95.7	95.2 ± 3.5	104	92.77 ± 0.54	106 ± 3.9	103 ± 1.9
CN(C)c1cc(NC(=O)CNC(C)(C)C)c(O)c2c1CC1CC3C(N(C)C)C(=O)C(C(N)=O)=C(O)C3(O)C(=O)C1=C2O (stereo unspecified) [Tigecycline]	80 ± 10	121	95.8 ± 8.5	81.9	129 ± 23	120	96.7 ± 21	102 ± 22	129 ± 8.6
C[N+]1(C)C2CCC1CC(OC(=O)C(O)c1ccccc1)C2.[Br-] (stereo unspecified) [Homatropine Methylbromide]	96.2 ± 1.2	97.6	89.8 ± 18	85.9	105 ± 5	114	104 ± 1.8	112 ± 8	50.8 ± 2.7
CCC1OC(=O)C(C)C(OC2CC(C)(OC)C(O)C(C)O2)C(C)C(OC2OC(C)CC(N(C)C)C2O)C(C)(O)CC(C)C2NC(COCCOC)OC(C2C)C1(C)O (stereo unspecified) [Dirithromycin]	143 ± 72	117	89.5 ± 16	94	76.3 ± 11	103	81.8 ± 15	90.6 ± 12	92.4 ± 3.8
CS(=O)(=O)O.Cc1ccc(N(CC2=NCCN2)c2cccc(O)c2)cc1 [Phentolamine Mesylate]	112 ± 14	116	118 ± 7.2	112	124 ± 11	101	99.5 ± 6.4	93.5 ± 12	137 ± 12
Nc1ccn([C@@H]2O[C@H](CO)[C@@H](O)C2(F)F)c(=O)n1 [Gemcitabine HCl]	96.1 ± 22	109	93 ± 23	103	89.6 ± 16	107	133 ± 24	75.7 ± 7.1	105 ± 14
Nc1nccs1 [Aminothiazole]	147 ± 24	105	101 ± 3.2	117	98.3 ± 7.8	136	91.8 ± 5.1	116 ± 5.8	105 ± 18
Clc1ccc2c(c1)CCc1cccnc1C2=C1CCNCC1 [Desloratadine]	164 ± 55	143	99.6 ± 1.5	77.5	128 ± 19	128	67.2 ± 9.1	69.5 ± 16	102 ± 7.8
Nc1ccn(C2CSC(CO)O2)c(=O)n1 (stereo unspecified) [Lamivudine]	106 ± 17	130	94.9 ± 7.3	107	124 ± 7.9	95.2	87.7 ± 6.8	94.3 ± 11	84.4 ± 12
O=c1[nH]c(=O)n(C2CCCO2)cc1F (stereo unspecified)	158 ± 9.9	110	109 ± 5.2	112	89.2 ± 7.7	143	116 ± 20	130 ± 13	130 ± 0.83
CC12CC3CC(C)(C1)CC(N)(C3)C2.Cl [Memantine hydrochloride]	88.8 ± 14	146	104 ± 13	99.3	116 ± 3.6	98.2	92.37 ± 0.13	88.1 ± 15	156 ± 21
C=C[C@]1(C)C[C@@H](OC(=O)CSC(C)(C)CNC(=O)[C@H](N)C(C)C)[C@]2(C)[C@H](C)CC[C@]3(CCC(=O)[C@H]32)[C@@H](C)[C@@H]1O [Valnemulin HCl]	90.1 ± 7.2	107	66 ± 3.6	91.8	63.2 ± 0.68	120	78.3 ± 4.9	102 ± 20	114 ± 3
CC(N)(Cc1ccc(O)c(O)c1)C(=O)O (stereo unspecified) [Methyldopa]	95.3 ± 9.9	96.8	95.5 ± 7.2	63.1	126 ± 11	127	91.1 ± 2.8	112 ± 1.3	96.2 ± 3.6
CCN(Cc1ccncc1)C(=O)C(CO)c1ccccc1 (stereo unspecified) [Tropicamide]	112 ± 15	136	106 ± 11	101	136 ± 23	110	74.6 ± 14	91.4 ± 14	98.61 ± 0.95

SMILES	cell viability (HCI01)	cell viability (HCI03)	cell viability (HCI09)	cell viability (HCI11)	cell viability (HCI13)	cell viability (HCI16)	cell viability (UCD52)	cell viability (WHIM2)	cell viability (WHIM30)
C=CCc1cc(OC)c(O)c(C(=O)NCCO)c1 [Alibendol]	98.3 ± 18	139	107 ± 17	110	68 ± 5	133	109 ± 3.4	115 ± 23	138 ± 20
NC(=O)NO [Hydroxyurea]	62.8 ± 36	111	89.2 ± 7.3	90	113 ± 11	110	78.7 ± 4.1	96.5 ± 31	125 ± 3.9
Cc1cccc(-c2nn3c(c2-c2ccnc4ccc(C(N)=O)cc24)CCC3)n1	117 ± 2.1	90.1	115 ± 56	98.7	56.3 ± 6.4	89.8	73.1 ± 3.3	147 ± 41	111 ± 3
CCCCCCCCCC(=O)NC(Cc1c[nH]c2ccccc12)C(=O)NC(CC(N)=O)C(=O)NC(CC(=O)O)C(=O)NC1C(=O)NCC(=O)NC(CCCN)C(=O)NC(CC(=O)O)C(=O)NC(C)C(=O)NC(CC(=O)O)C(=O)NCC(=O)NC(CO)C(=O)NC(C(C)CC(=O)O)C(=O)NC(CC(=O)c2ccccc2N)C(=O)OC1C (stereo unspecified) [Daptomycin]	142 ± 4.9	141	128 ± 9.9	113	163 ± 89	111	118 ± 18	103 ± 28	162 ± 40
COc1cc(C=CC(=O)N2CCN(CC(=O)N3CCCC3)CC2)cc(OC)c1OC.O=C(O)C=CC(=O)O [Cinepazide maleate]	90.6 ± 5.7	130	94.4 ± 8.9	94.4	81.9 ± 12	106	121 ± 8.9	111 ± 17	102 ± 8.3
CC12CCC3c4ccc(O)cc4CCC3C1CC(O)C2O (stereo unspecified) [Estriol]	132 ± 20	118	125 ± 36	91.7	152 ± 25	152	105 ± 16	98.4 ± 8.9	150 ± 11
Cc1ccc(Nc2nccc(N(C)c3ccc4c(C)n(C)nc4c3)n2)cc1S(N)(=O)=O.Cl	166 ± 30	77.2	61.1 ± 13	85.4	110 ± 6.2	92	90.5 ± 2.9	152 ± 5.7	144 ± 6
NC(=O)NN=Cc1ccc([N+](=O)[O-])o1 [Nitrofurazone]	125 ± 3.8	149	38.5 ± 15	92.3	159 ± 12	148	137 ± 15	105 ± 7.4	118 ± 18
COc1nc(C)nc(Cl)c1NC1=NCCN1 [Moxonidine]	102 ± 7.2	116	103 ± 15	115	98.9 ± 5.5	95.3	82.9 ± 13	116 ± 12	118 ± 8.7
COS(=O)(=O)[O-].C[N+]1(C)CCC(=C(c2ccccc2)c2ccccc2)CC1 [Diphemanil Methylsulfate]	101 ± 3	121	97.8 ± 12	109	119 ± 5.8	84.7	94.5 ± 13	96.7 ± 19	161.9 ± 0.26
N#CC(=C1SCC(c2ccc(Cl)cc2Cl)S1)n1ccnc1 (stereo unspecified) [Luliconazole]	131 ± 29	108	73.3 ± 15	90.6	70.2 ± 5.6	72.4	88.5 ± 4.3	97.1 ± 3.4	130 ± 7.6
Nc1ccn(C2CCC(CO)O2)c(=O)n1 (stereo unspecified) [Zalcitabine]	90.1 ± 3.1	124	102 ± 5.5	93.5	91.99 ± 0.76	128	104 ± 10	85.08 ± 0.32	176 ± 35
Cl.Nc1c2c(nc3ccccc13)CCCC2 [Tacrine hydrochloride]	81.8 ± 14	119	90.7 ± 4.3	97	87.7 ± 6.4	98.3	96.6 ± 4.1	76.3 ± 2.9	87.06 ± 0.45
Cc1ncc([N+](=O)[O-])n1CC(C)O (stereo unspecified) [Secnidazole]	57.6 ± 32	133	82.6 ± 1.1	89.3	103 ± 11	114	79.3 ± 1.8	92.4 ± 20	149 ± 20
CCOC(=O)CCC(=O)OC1C(OC2C(C)C(OC3CC(C)(OC)C(O)C(C)O3)C(C)C(=O)OC(CC)C(C)(O)C(O)C(C)C(=O)C(C)CC2(C)O)OC(C)CC1N(C)C (stereo unspecified) [Erythromycin Ethylsuccinate]	105 ± 5.4	97.5	97.4 ± 21	96.1	69.6 ± 1.3	132	87.3 ± 4.6	105 ± 20	108 ± 16
OCCOc1ccc(C(=C(CCCl)c2ccccc2)c2ccccc2)cc1 [Ospemifene]	117 ± 33	139	99.6 ± 30	106	91 ± 2.3	146	86.3 ± 1.5	78.5 ± 5.9	148 ± 10
N#Cc1ccc(C(c2ccc(C#N)cc2)n2cncn2)cc1 [Letrozole]	111 ± 7.6	99.1	98.4 ± 3.9	102	88.2 ± 5.6	99.1	126 ± 15	73.7 ± 21	126 ± 8.4
CS(=O)(=O)O.N#CC1(c2ccc(NC(=O)c3cccnc3NCc3ccncc3)cc2)CCCC1 [Apatinib]	140 ± 88	109	33.4 ± 8.3	65.4	65 ± 2	119	48.5 ± 6.5	85.3 ± 4.8	105 ± 19
C=CC(=O)Nc1cccc(Nc2nc(Nc3ccc(N4CCN(C(C)=O)CC4)cc3OC)ncc2C(F)(F)F)c1	103 ± 4.6	99.9	63.8 ± 0.93	94	88.2 ± 3.4	73.3	64.7 ± 17	66.7 ± 2.6	99.6 ± 16
